# Laboratory results as given in paper PMC5540273 (PLoS ONE, 2017).
# Values joined by “and” are separate entries in the source; they are usually repeats but may differ in a detail not shown here. Identical values can stand only once. Like-named read-outs stand apart in the source and are kept apart here.
# Tests used:
# Conditions in all cases: n = 1
# EPHA4 = system: EPHA4
# EPHA5 = system: EPHA5
# EPHA6 = system: EPHA6
# EPHA7 = system: EPHA7
# EPHA8 = system: EPHA8
# EPHB1 = system: EPHB1
# EPHB2 = system: EPHB2
# EPHB3 = system: EPHB3
# EPHB4 = system: EPHB4
# EPHB6 = system: EPHB6
# [1] = concentration: 1 μM, replicates: in singlicate
# [2] = concentration: 1 μM,replicates: in singlicate, 1 µM
# 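Further: KINOMEscan kinase panel screen.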
structure (smiles),measurement,setting,value
O=S(=O)(c1ccc(-c2ccnc3[nH]ccc23)cc1)N1CCCC1 [GSK846226],%Inh,EPHA4; [1],0%
same,%Inh,EPHA5; [1],0%
same,%Inh,EPHA6; [1],0%
same,%Inh,EPHA7; [1],3%
same,%Inh,EPHA8; [1],4%
same,%Inh,EPHB1; [1],3%
same,%Inh,EPHB2; [1],0%
same,%Inh,EPHB3; [1],14%
same,%Inh,EPHB4; [1],4%
same,%Inh,EPHB6; [1],9%
Cn1ccc2ncnc(Oc3ccc(Nc4nc5ccccc5[nH]4)cc3)c21,%Inh,EPHA4; [1],12%
same,%Inh,EPHA5; [1],0%
same,%Inh,EPHA6; [1],4%
same,%Inh,EPHA7; [1],0%
same,%Inh,EPHA8; [1],0%
same,%Inh,EPHB1; [1],0%
same,%Inh,EPHB2; [1],0%
same,%Inh,EPHB3; [1],0%
same,%Inh,EPHB4; [1],1%
same,%Inh,EPHB6; [1],0%
Cl.O=C(Nc1cccc(-c2nn3ncccc3c2-c2ccnc(Nc3cccnc3)n2)c1)c1c(F)cccc1F [GSK312879],%Inh,EPHA4; [1],1%
same,%Inh,EPHA5; [1],0%
same,%Inh,EPHA6; [1],1%
same,%Inh,EPHA7; [1],7%
same,%Inh,EPHA8; [1],27%
same,%Inh,EPHB1; [1],13%
same,%Inh,EPHB2; [1],0%
same,%Inh,EPHB3; [1],0%
same,%Inh,EPHB4; [1],12%
same,%Inh,EPHB6; [1],10%
Cc1cccc(-c2nc(-c3ccc(S(C)(=O)=O)cc3)sc2-c2ccnc(NCCc3ccccc3)c2)c1,%Inh,EPHA4; [1],0%
same,%Inh,EPHA5; [1],0%
same,%Inh,EPHA6; [1],15%
same,%Inh,EPHA7; [1],0%
same,%Inh,EPHA8; [1],0%
same,%Inh,EPHB1; [1],0%
same,%Inh,EPHB2; [1],10%
same,%Inh,EPHB3; [1],0%
same,%Inh,EPHB4; [1],0%
same,%Inh,EPHB6; [1],0%
COc1ccc2nc(-c3cccc(C)n3)nc(Nc3ccncc3)c2c1 [GSK204919],%Inh,EPHA4; [1],23%
same,%Inh,EPHA5; [1],0%
same,%Inh,EPHA6; [1],18%
same,%Inh,EPHA7; [1],0%
same,%Inh,EPHA8; [1],9%
same,%Inh,EPHB1; [1],6%
same,%Inh,EPHB2; [1],0%
same,%Inh,EPHB3; [1],14%
same,%Inh,EPHB4; [1],15%
same,%Inh,EPHB6; [1],0%
CC(C)(C)c1ccc(C(=O)Nc2cn3cc(-c4cccnc4)ccc3n2)cc1,%Inh,EPHA4; [1],25%
same,%Inh,EPHA5; [1],13%
same,%Inh,EPHA6; [1],29%
same,%Inh,EPHA7; [1],4%
same,%Inh,EPHA8; [1],8%
same,%Inh,EPHB1; [1],19%
same,%Inh,EPHB2; [1],4%
same,%Inh,EPHB3; [1],26%
same,%Inh,EPHB4; [1],16%
same,%Inh,EPHB6; [1],28%
O=C(Nc1n[nH]c2nc(-c3nccs3)c(Br)cc12)C1CC1 [SB-742251],%Inh,EPHA4; [1],24%
same,%Inh,EPHA5; [1],1%
same,%Inh,EPHA6; [1],32%
same,%Inh,EPHA7; [1],18%
same,%Inh,EPHA8; [1],35%
same,%Inh,EPHB1; [1],0%
same,%Inh,EPHB2; [1],15%
same,%Inh,EPHB3; [1],29%
same,%Inh,EPHB4; [1],17%
same,%Inh,EPHB6; [1],59%
CC1=C(C(=O)Nc2cc3cn[nH]c3cc2F)C(c2ccc(C(F)(F)F)cc2)CC(=O)N1 (centres unmarked) [GSK429286],%Inh,EPHA4; [1],4%
same,%Inh,EPHA5; [1],0%
same,%Inh,EPHA6; [1],12%
same,%Inh,EPHA7; [1],11%
same,%Inh,EPHA8; [1],23%
same,%Inh,EPHB1; [1],3%
same,%Inh,EPHB2; [1],10%
same,%Inh,EPHB3; [1],21%
same,%Inh,EPHB4; [1],10%
same,%Inh,EPHB6; [1],17%
Cn1ccc2ncnc(Oc3ccc(NC(=O)Nc4ccccc4)cc3)c21,%Inh,EPHA4; [1],0%
same,%Inh,EPHA5; [1],0%
same,%Inh,EPHA6; [1],18%
same,%Inh,EPHA7; [1],0%
same,%Inh,EPHA8; [1],0%
same,%Inh,EPHB1; [1],0%
same,%Inh,EPHB2; [1],1%
same,%Inh,EPHB3; [1],22%
same,%Inh,EPHB4; [1],6%
same,%Inh,EPHB6; [1],35%
COC(=O)c1c(-c2ccccc2)c2cc(OC)ccc2c(=O)n1Cc1ccccc1,%Inh,EPHA4; [1],35%
same,%Inh,EPHA5; [1],1%
same,%Inh,EPHA6; [1],43%
same,%Inh,EPHA7; [1],0%
same,%Inh,EPHA8; [1],1%
same,%Inh,EPHB1; [1],0%
same,%Inh,EPHB2; [1],23%
same,%Inh,EPHB3; [1],35%
same,%Inh,EPHB4; [1],27%
same,%Inh,EPHB6; [1],0%
Cc1ccc(NC(=O)Nc2cccc(C(F)(F)F)c2)cc1 [GSK955403],%Inh,EPHA4; 1 µM,6%
same,%Inh,EPHA5; 1 µM,0%
same,%Inh,EPHA6; 1 µM,0%
same,%Inh,EPHA7; 1 µM,2%
same,%Inh,EPHA8; 1 µM,3%
same,%Inh,EPHB1; 1 µM,5%
same,%Inh,EPHB2; 1 µM,3%
same,%Inh,EPHB3; 1 µM,0%
same,%Inh,EPHB4; 1 µM,0%
same,%Inh,EPHB6; 1 µM,21%
CC(C)(C)c1ccc(C(=O)Nc2cn3cc(Cl)ccc3n2)cc1,%Inh,EPHA4; [1],0%
same,%Inh,EPHA5; [1],0%
same,%Inh,EPHA6; [1],0%
same,%Inh,EPHA7; [1],0%
same,%Inh,EPHA8; [1],0%
same,%Inh,EPHB1; [1],0%
same,%Inh,EPHB2; [1],0%
same,%Inh,EPHB3; [1],0%
same,%Inh,EPHB4; [1],0%
same,%Inh,EPHB6; [1],8%
O=c1cc(N2CCOCC2)nc2n(Cc3cccc(Cl)c3Cl)ccn12 [GSK2286295],%Inh,EPHA4; [1],0%
same,%Inh,EPHA5; [1],0%
same,%Inh,EPHA6; [1],0%
same,%Inh,EPHA7; [1],3%
same,%Inh,EPHA8; [1],12%
same,%Inh,EPHB1; [1],13%
same,%Inh,EPHB2; [1],0%
same,%Inh,EPHB3; [1],11%
same,%Inh,EPHB4; [1],14%
same,%Inh,EPHB6; [1],24%
Cl.Oc1ccc(-c2nc(-c3ccccc3)[nH]c2-c2ccncc2)cc1 [SB-428218],%Inh,EPHA4; [1],30%
same,%Inh,EPHA5; [1],0%
same,%Inh,EPHA6; [1],35%
same,%Inh,EPHA7; [1],0%
same,%Inh,EPHA8; [1],4%
same,%Inh,EPHB1; [1],0%
same,%Inh,EPHB2; [1],4%
same,%Inh,EPHB3; [1],25%
same,%Inh,EPHB4; [1],45%
same,%Inh,EPHB6; [1],25%
CS(=O)(=O)c1ccc(-c2nc3n(c2-c2ccncc2)CCC3)cc1 [SKF-105942],%Inh,EPHA4; [1],20%
same,%Inh,EPHA5; [1],0%
same,%Inh,EPHA6; [1],8%
same,%Inh,EPHA7; [1],10%
same,%Inh,EPHA8; [1],13%
same,%Inh,EPHB1; [1],8%
same,%Inh,EPHB2; [1],9%
same,%Inh,EPHB3; [1],14%
same,%Inh,EPHB4; [1],32%
same,%Inh,EPHB6; [1],0%
COc1ccccc1CNC(=O)c1cc(C(=O)c2ccccc2C)c[nH]1 [GSK364507],%Inh,EPHA4; [1],5%
same,%Inh,EPHA5; [1],0%
same,%Inh,EPHA6; [1],0%
same,%Inh,EPHA7; [1],8%
same,%Inh,EPHA8; [1],19%
same,%Inh,EPHB1; [1],25%
same,%Inh,EPHB2; [1],0%
same,%Inh,EPHB3; [1],6%
same,%Inh,EPHB4; [1],20%
same,%Inh,EPHB6; [1],11%
CCCc1ccc(S(=O)(=O)NC2CCN(c3ccnc(Nc4ccc(F)cc4)n3)C2)cc1 (centres unmarked) [GSK1379715],%Inh,EPHA4; [1],13%
same,%Inh,EPHA5; [1],0%
same,%Inh,EPHA6; [1],6%
same,%Inh,EPHA7; [1],2%
same,%Inh,EPHA8; [1],23%
same,%Inh,EPHB1; [1],0%
same,%Inh,EPHB2; [1],6%
same,%Inh,EPHB3; [1],15%
same,%Inh,EPHB4; [1],15%
same,%Inh,EPHB6; [1],2%
CSc1nn2c(=O)cc(N3CCOCC3)nc2n1Cc1cccc(C(F)(F)F)c1C [GSK2363608],%Inh,EPHA4; [2],2% and 23%
same,%Inh,EPHA5; [1],0%
same,%Inh,EPHA6; [2],0% and 12%
same,%Inh,EPHA7; [2],8% and 6%
same,%Inh,EPHA8; [2],0% and 18%
same,%Inh,EPHB1; [2],0% and 9%
same,%Inh,EPHB2; [1],0%
same,%Inh,EPHB3; [2],3% and 28%
same,%Inh,EPHB4; [2],13% and 17%
same,%Inh,EPHB6; [2],29% and 12%
Fc1cccc(COc2nnc(-c3ccc4c(c3)CCO4)o2)c1,%Inh,EPHA4; [1],0%
same,%Inh,EPHA5; [1],0%
same,%Inh,EPHA6; [1],11%
same,%Inh,EPHA7; [1],14%
same,%Inh,EPHA8; [1],16%
same,%Inh,EPHB1; [1],20%
same,%Inh,EPHB2; [1],0%
same,%Inh,EPHB3; [1],20%
same,%Inh,EPHB4; [1],16%
same,%Inh,EPHB6; [1],0%
COc1ccc(CNC(=O)NC2CCN(c3ccnc(Nc4cc(OC)c(OC)c(OC)c4)n3)C2)cc1 (centres unmarked) [GSK1379748],%Inh,EPHA4; [1],3%
same,%Inh,EPHA5; [1],0%
same,%Inh,EPHA6; [1],0%
same,%Inh,EPHA7; [1],0%
same,%Inh,EPHA8; [1],8%
same,%Inh,EPHB1; [1],20%
same,%Inh,EPHB2; [1],0%
same,%Inh,EPHB3; [1],0%
same,%Inh,EPHB4; [1],0%
same,%Inh,EPHB6; [1],91.8%
